TROY signal inh – inhibitors of TROY-driven NF-kB signaling, primary screen, Q293 LMP1-TROYcd cells, NF-kB luciferase, uHTS. Q293 LMP1-TROYcd NF-kB luciferase reporter, 4 h. inhibition, % at 10 µM. hit rate 0.98% among 360,000;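 active means compounds whose plate-normalised and pattern-corrected inhibition of the luciferase reporter signal at the single screening dose is 50% or more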
Shn3 inh set2 – reduction of Shn3 3'UTR firefly luciferase signal, primary screen, Schnurri-3 inhibitor project, cell-based, Clone20 osteoblasts, set 2 | Clone20 osteoblast Shn3 3'UTR firefly luciferase, 24 h | inhibition, % at 12.5 µM | hit rate 0.52% among 360,000 | AID 588674, 2011;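 active means mean inhibition of at least 75% with every replicate also reaching 75%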;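 further: 0% = median of neutral control wells and 100% = pilot-screen positive control compound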
Peg3 promoter – Peg3 promoter-driven luciferase inhibitors, primary screen, cell-based, HeLa, luciferase luminescence. HeLa PEG-Prom luciferase reporter, overnight. inhibition, % at 20 µM. hit rate 1.7% among 360,000;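 active means inhibition of at least 50% at 20 µM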
TRPM1 prom inh – inhibitors of MITF-dependent TRPM1 promoter reporter, primary screen, cell-based, SK-MEL-5, single point, luciferase; SK-MEL-5 TRPM1 promoter luciferase, 24 h; inhibition, % at 12.5 µM; hit rate 0.83% among 330,000; AID 488899, 2010;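 active means mean inhibition across replicates of 60% or more, whatever share of single replicates reaches that level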
LMP1 NFkB inh – EBV LMP1-driven NF-kappaB luciferase reporter inhibitors, primary screen, cell-based, luminescence, single point; inhibition, % at 12.5 µM; LMP1-induced NF-kappaB luciferase reporter cells; AID 504558, 2011; hit rate 0.69% among 350,000; in the data active means inhibition above about 41%;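 further: 0% = neutral control wells and 100% = reference inhibitor control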
TWEAK-Fn14 inh – inhibitors of TWEAK-Fn14 signaling, primary screen, luciferase reporter cells, uHTS; TWEAK-stimulated Fn14 reporter cells, luciferase luminescence, 8 h; inhibition, % at 10 µM; hit rate 2% among 360,000; AID 1159606, 2016; in the data active means inhibition above about 50%
Numbers without * were called inactive; ? = inconclusive; . = no result given. Only some compounds are listed: those with a hit (about 4.1% of all), similar ones and a draw of the others.

SMILES | TROY signal inh | Shn3 inh set2 | Peg3 promoter | TRPM1 prom inh | LMP1 NFkB inh | TWEAK-Fn14 inh
CC(=O)c1ccc(OCC(=O)N2CCCC2c2ccc3c(c2)OCCCO3)cc1 (stereo not drawn) | 4.8 | 9.5 | -2.0 | -8.2 | -1.5 | -4.7
Fc1ccc(-n2nnc(-c3cnc4ccccc4c3)n2)cc1 | 73.0* | 46.2 | 52.1* | 16.0 | ? | 93.8*
COc1ccc2[nH]c(C)c(CCN(Cc3cccs3)C(=S)Nc3ccccc3)c2c1 | -12.5 | 59.9 | -3.0 | 7.7 | -10.4 | 7.6
CC(C)Oc1cccc(C(=O)NC(=S)Nc2ccccc2)c1 | 66.5* | -127.3 | -95.7 | -78.6 | -42.5 | 59.4*
N#Cc1ccccc1OCC(=O)N1CCN(S(=O)(=O)c2ccc(Cl)cc2)CC1 | -11.3 | -9.2 | -2.1 | -3.6 | -6.4 | 11.4
O=S(=O)(c1cnc(Cl)c(Br)c1)N1CCc2ccccc21 | 27.8 | 7.9 | 68.9* | 3.2 | 4.2 | 35.8
Cc1ccc(NC(=O)CSc2cn[nH]n2)cc1 | -10.9 | 6.6 | -10.0 | -7.6 | -1.7 | 4.8
O=C(CN1c2ccccc2Sc2ccccc21)NNC(=S)Nc1ccc(Cl)cc1 | 42.7 | 17.7 | 13.0 | -5.1 | -0.3 | 19.6
CC(C)OCC(O)CN1CCN(CCN2C(=O)c3cccc4cccc(c34)C2=O)CC1 (stereo not drawn) | -18.9 | 3.6 | 10.5 | -5.3 | -10.2 | -15.2
O=C(NC(c1ccc(Cl)cc1)c1c(O)ccc2ccccc12)c1ccccc1 (stereo not drawn) | 51.7* | 3.1 | 57.8* | 19.2 | -14.4 | 65.9*
c1ccc(-c2nnc(-c3ccccn3)nc2NC2CCCCC2)cc1 | -5.3 | 80.2 | 36.7 | 73.8* | 86.1* | -17.2
Cc1cc(C2=NNC(=NC3CC3)SC2)c(C)n1-c1c(C)n(C)n(-c2ccccc2)c1=O | -4.7 | -28.4 | 11.8 | 4.7 | 0.1 | 8.5
COC(=O)c1ccc2c(=O)n(CCCCCC(=O)N3CCN(c4ccc(F)cc4)CC3)c(=O)[nH]c2c1 | 59.8* | 76.8 | 89.8* | 14.2 | 3.1 | 55.7*
COCC(=O)N1CCCC(CNS(=O)(=O)c2ccc(OC)cc2)C1 (stereo not drawn) | 70.8* | 15.5 | 11.5 | 1.6 | -1.2 | -8.9
CS(=O)(=O)c1ccc(C(=O)OCC(=O)N2CCOCC2)cc1[N+](=O)[O-] | 3.2 | 95.2* | 0.2 | . | . | 40.2
N#C/C(=C/c1ccc(N2CCCCC2)o1)c1cccc(F)c1 | 22.4 | 60.5 | -298.1 | -103.0 | -95.9 | -2.6
CC1CN/C(=C\C(=O)c2ccc(Cl)cc2)C(=O)N1 (stereo not drawn) | -13.4 | 4.0 | -130.7 | -1.1 | 33.4 | 73.4*
COc1cc(NC(=O)CSCc2ccc(Cl)cc2)c(C(=O)O)cc1OC | 5.7 | 7.2 | -2.0 | 2.5 | 4.1 | 2.2
CC1(C)CC2CC(C)(CN2S(=O)(=O)c2ccc(C(=O)Nc3ccc(S(=O)(=O)N4CCOCC4)cc3)cc2)C1 (stereo not drawn) | 31.6 | 79.1 | 26.1 | 12.3 | -5.0 | 42.2
CC(C)(C)N1C(=O)c2ccc(C(=O)Nc3ccc(C(=O)O)cc3)cc2C1=O | 8.4 | 4.5 | 11.1 | -5.3 | -8.6 | 12.1
Cc1nc([N+](=O)[O-])c(Sc2nc3ccc([N+](=O)[O-])cc3[nH]2)n1Cc1ccccc1 | 34.2 | 47.1 | -0.2 | -6.3 | 2.3 | 80.5*
Cc1cc(C(=O)Nc2nc(C)c(C(=O)N(C)C)s2)ccc1[N+](=O)[O-] | 61.8* | -64.8 | -139.7 | -20.1 | 0.9 | 53.5*
O=C(CSc1nc2c(c(=O)n1-c1ccc(F)cc1)SCC2)Nc1ccc2c(c1)OCO2 | -7.5 | -4.8 | 13.8 | 1.7 | 0.4 | -6.0
O=C(COC(=O)Cc1ccccc1F)Nc1ccc2c(c1)OCO2 | -48.2 | -3.2 | -11.8 | 8.5 | -4.1 | -13.9
CCOc1ccc(N/C=C/C(=O)c2ccccc2)c([N+](=O)[O-])c1 | 49.3 | 21.5 | 41.3 | 5.6 | 20.4 | 85.9*
O=C(N/C(=C\c1ccccc1Cl)C(=O)N1CCOCC1)c1ccc([N+](=O)[O-])cc1 | 12.9 | -4.5 | 0.4 | 0.3 | -1.1 | 9.3

Screens deposited in PubChem BioAssay by several laboratories.
